Bioassay records as filed in PubChem BioAssay.
The list is not random: actives were taken first. Their share in the collection is about 4.2%.
PrPC surface inh: cell surface PrPC inhibition, primary TR-FRET screen; P04156; TR-FRET read-out; inhibition, % at 13.8 µM; 370,000 compounds, 0.43% hits; in the data active = inhibition above about 24%; also: 0% = median of the test wells and 100% = reference compound wells
RecA splice inh: inhibitors of M. tuberculosis RecA intein splicing; cell-free RecA intein splicing, fluorescence; 290,000 compounds, 0.75% hits; inhibition, % (no concentration beside the values); in the data active = inhibition above about 30%;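 also: 0% = vehicle wells and 100% = reference inhibitor control wells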
Target sequence (P9WHJ3 whole entry, looked up, canonical isoform): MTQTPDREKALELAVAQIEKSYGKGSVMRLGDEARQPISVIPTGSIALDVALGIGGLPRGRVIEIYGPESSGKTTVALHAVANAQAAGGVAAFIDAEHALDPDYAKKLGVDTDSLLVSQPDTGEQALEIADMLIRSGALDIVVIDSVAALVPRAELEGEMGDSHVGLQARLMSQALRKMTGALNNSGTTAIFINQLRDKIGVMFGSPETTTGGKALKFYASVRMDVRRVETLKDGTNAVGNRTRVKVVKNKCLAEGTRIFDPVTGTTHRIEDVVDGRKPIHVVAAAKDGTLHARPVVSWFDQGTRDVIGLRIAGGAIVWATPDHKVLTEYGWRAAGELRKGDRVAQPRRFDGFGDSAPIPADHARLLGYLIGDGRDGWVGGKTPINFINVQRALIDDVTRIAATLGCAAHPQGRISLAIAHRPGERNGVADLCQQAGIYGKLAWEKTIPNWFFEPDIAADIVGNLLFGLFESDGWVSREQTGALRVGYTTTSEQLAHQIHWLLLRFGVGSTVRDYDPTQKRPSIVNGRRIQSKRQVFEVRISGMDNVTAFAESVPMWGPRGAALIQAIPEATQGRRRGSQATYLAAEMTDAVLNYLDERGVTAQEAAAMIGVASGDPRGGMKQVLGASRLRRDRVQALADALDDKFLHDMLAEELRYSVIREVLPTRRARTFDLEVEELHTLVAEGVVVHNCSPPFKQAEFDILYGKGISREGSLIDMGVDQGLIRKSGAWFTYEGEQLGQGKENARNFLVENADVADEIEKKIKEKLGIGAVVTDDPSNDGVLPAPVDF
GDH-TPI inh: counter-screen for M. tuberculosis FBA inhibitors: GDH-TPI coupled enzymes; 360,000 compounds, 1.2% hits; inhibition, % at 4.8 µM; GDH-TPI coupled enzyme counterscreen, NADH absorbance; in the data active = inhibition above about 30%;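 also: 0% = DMSO wells and 100% = wells lacking the enzyme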
BJeLR lethal: BJeLR cell viability loss | BJeLR (HRASV12) viability, CellTiter-Glo ATP luminescence, 48 h | inhibition, % (concentration not given with the values) | 300,000 compounds, 0.17% hits | AID 1554; in the data active = inhibition above about 50%
Mtb FBA inh: inhibitors of M. tuberculosis fructose-bisphosphate aldolase. P9WQA3. purified M. tuberculosis FBA, fluorescence read-out. inhibition, % at 1 µM. 360,000 compounds, 2.3% hits. AID 588726; in the data active = inhibition above about 27%;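 also: 0% = vehicle and 100% = reference inhibitor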
Starred values were filed as active, the others as inactive.

For COc1cc(/C=N/NC(N)=S)ccc1OCC(=O)N1CCOCC1 the results were PrPC surface inh -1, RecA splice inh -7, GDH-TPI inh 31*, BJeLR lethal 0 and Mtb FBA inh 0.
`CN(/N=C/c1ccc([N+](=O)[O-])o1)c1ccccc1` gave PrPC surface inh -43, RecA splice inh 8, GDH-TPI inh 3, BJeLR lethal -9 and Mtb FBA inh -15.
For COc1cccc(/C(C)=N/Nc2ccc(S(=O)(=O)N3CCCCC3)cn2)c1 the results were PrPC surface inh 2, GDH-TPI inh 23 and Mtb FBA inh -2.
Screening C[C@H]1[C@@H](OC(=O)NCc2ccc(C(F)(F)F)cc2)CC[C@@]23CCCN2C(=O)CCC[C@@H]13 returned PrPC surface inh 8.
Screening CSc1ncc(Cl)c(C(=O)Nc2nnc(SC/C=C/c3ccccc3)s2)n1 returned PrPC surface inh -2, RecA splice inh -2, GDH-TPI inh 15, BJeLR lethal -12 and Mtb FBA inh -1.
Screening Cc1ccc(-c2cc(C(=O)N3CCOCC3)c3ccccc3n2)cc1 returned PrPC surface inh -6, RecA splice inh -1, GDH-TPI inh 6, BJeLR lethal -2 and Mtb FBA inh 16.
`Cn1c(C(=O)N2CCOCC2)cc2c(=O)n3ccccc3nc21` gave PrPC surface inh -8, RecA splice inh -416, GDH-TPI inh 26, BJeLR lethal -4 and Mtb FBA inh active.
For CC(=O)c1cccc(NC(=O)/C(=C\c2ccco2)NC(=O)c2cccs2)c1 the results were PrPC surface inh -9, RecA splice inh 4, GDH-TPI inh 32*, BJeLR lethal 4 and Mtb FBA inh -11.
`CSc1nc2c(cc1C#N)CCC2` gave PrPC surface inh 5, RecA splice inh 3, GDH-TPI inh 2, BJeLR lethal 8 and Mtb FBA inh 0.
For CCOP(=O)(OCC)c1nc(-c2cccc3ccccc23)oc1NCc1ccc(OC)cc1 the results were PrPC surface inh 10, RecA splice inh 0, GDH-TPI inh -3, BJeLR lethal 1 and Mtb FBA inh 169*.
CC(C)CNC(=S)N(CCN(C)C)Cc1cc2cc3c(cc2[nH]c1=O)OCO3 was read as PrPC surface inh -1, RecA splice inh 2, GDH-TPI inh 25, BJeLR lethal 8 and Mtb FBA inh 11.
Cc1ccc(SC/C(O)=C(\C#N)c2nc3ccccc3s2)cc1 was read as PrPC surface inh -10, RecA splice inh 1, GDH-TPI inh 32*, BJeLR lethal -3 and Mtb FBA inh -1.
Screening O=C(c1ccncc1F)N1CCC(n2nnc3ncccc32)CC1 returned PrPC surface inh 4.
Screening CC(C)=NNc1nc(-c2ccccc2)cs1 returned PrPC surface inh -1, RecA splice inh 1, GDH-TPI inh 2, BJeLR lethal 9 and Mtb FBA inh 0.
For COC(=O)Nc1ccc2ccc3c(NC(=O)OC)ccc4ccc1c2c43 the results were PrPC surface inh 1, GDH-TPI inh 44* and Mtb FBA inh active.
For Cc1ccc(NC(=S)N/N=C/c2c(C)[nH]c3ccccc23)cc1 the results were PrPC surface inh 3, RecA splice inh 0, GDH-TPI inh 26, BJeLR lethal 2 and Mtb FBA inh 0.
Screening COC(=O)C1=C(C)N(C)C(=NCc2ccccc2)NC1c1cccc(Cl)c1 (centres undefined) returned PrPC surface inh -13.
O=C(c1cc(Cl)ccc1F)N1CCCC(c2nc(-c3cccs3)no2)C1 (centres undefined) was read as PrPC surface inh -1.
Screening CCN1CCCCC(NC(=O)c2ccc(C)cc2)C1=O (centres undefined) returned PrPC surface inh 11.
Cc1cc(-c2n[nH]c(=S)n2N=Cc2cccc(OCc3ccccc3)c2)n[nH]1 was read as PrPC surface inh -2.
`COC(=O)[C@]12C[C@H](CC(=O)N3CCSCC3)C(=O)N(Cc3cccc4ccccc34)C1=C[C@H](C1CCCC1)O[C@@H]2C` gave PrPC surface inh 9.
COc1cc2c(cc1OC)-c1nc3ccccc3c(=O)n1C(C)(C)C2 was read as PrPC surface inh -3, RecA splice inh 3, GDH-TPI inh 39*, BJeLR lethal 6 and Mtb FBA inh 5.
For COc1ccc(/C=N/Nc2ccccn2)c(OC)c1OC the results were PrPC surface inh 0, RecA splice inh 0, GDH-TPI inh 20, BJeLR lethal 16 and Mtb FBA inh -4.
Screening CCCc1cc(=O)oc2cc(OCc3ccc(C(=O)O)cc3)ccc12 returned PrPC surface inh 0, RecA splice inh -4, GDH-TPI inh 13, BJeLR lethal 10 and Mtb FBA inh 48*.
Screening CCOc1ccc(-n2c(N)c(C(=O)NCc3ccco3)c3nc4ccccc4nc32)cc1 returned RecA splice inh -26, GDH-TPI inh 18, BJeLR lethal -11 and Mtb FBA inh 52*.
For Cc1cc(/C=C2\C(=N)N3N=C(CC(=O)N4CCOCC4)SC3=NC2=O)c(C)n1Cc1ccccc1 the results were PrPC surface inh 2, GDH-TPI inh 8, BJeLR lethal -1 and Mtb FBA inh -2.
`O=C(Nc1ccc2nc(-c3ccccc3)oc2c1)c1ccco1` gave PrPC surface inh 11, RecA splice inh -2, GDH-TPI inh 54*, BJeLR lethal -8 and Mtb FBA inh 3.
For CCCc1cc(NCCCCO)n2c(nc3ccccc32)c1C#N the results were PrPC surface inh 3, RecA splice inh -134, GDH-TPI inh 6, BJeLR lethal 7 and Mtb FBA inh 178*.
Screening CCOC(=O)c1ccc(NC2=CC(=O)CC(c3ccco3)C2)cc1 (centres undefined) returned PrPC surface inh -1, RecA splice inh 1, GDH-TPI inh 60*, BJeLR lethal 0 and Mtb FBA inh 1.
`CC(C(=O)Nc1ccc(Cl)cc1)N(C)Cc1cccs1` (centres undefined) gave PrPC surface inh 4, RecA splice inh 3, GDH-TPI inh -1, BJeLR lethal 12 and Mtb FBA inh 2.
Screening O=[N+]([O-])c1ccc2nc(-c3ccc(Cl)cc3)n(OCc3ccccc3)c2c1 returned PrPC surface inh 9, RecA splice inh 7, GDH-TPI inh 34*, BJeLR lethal 0 and Mtb FBA inh -1.
Screening COc1cccc(-n2c([S-])c(C(=O)Nc3ccc(S(=O)(=O)N4CCOCC4)cc3)[n+]3cc(C(N)=O)ccc23)c1 returned PrPC surface inh -5, RecA splice inh 0, GDH-TPI inh 31*, BJeLR lethal 5 and Mtb FBA inh -3.
CCOC(=O)N1CCC(Nc2c(-c3ccc(C)cc3)c(=O)c2=O)CC1 was read as PrPC surface inh -20, RecA splice inh -2, GDH-TPI inh 36*, BJeLR lethal 4 and Mtb FBA inh -3.
CCOc1ccc2[nH]c(C(=O)N/N=C/c3ccc(OC)cc3)cc2c1 was read as PrPC surface inh 12, RecA splice inh -3, GDH-TPI inh 55*, BJeLR lethal 32 and Mtb FBA inh 7.
O=C(CSc1nc2nc(-c3cccs3)cc(C(F)(F)F)c2c(=O)[nH]1)C(F)(F)F was read as PrPC surface inh -5, RecA splice inh -58, GDH-TPI inh 14, BJeLR lethal -2 and Mtb FBA inh active.
Brc1nc(-c2ccccc2)nc(-c2ccccc2)c1Br was read as PrPC surface inh -1, RecA splice inh 3, GDH-TPI inh 5, BJeLR lethal 51* and Mtb FBA inh -6.
